Measured values published in the OligoGym collection.

These sequences were tested against C2orf57 (assay: pooled miR-30 sensor sort-seq; sequence = guide strand). Conditions: shRNA.
Also: reference of the scale not given here.

| Sequence | sensor-assay potency score (higher = more potent) |
| --- | --- |
| TGTCCTTGCGTCTTGAACCTGC | 0.175 |
| TTCTGGAACAACTGCACTCTTG | -1.11 |
| TTCTCCTCAGCAGACTTGGTGG | -0.95 |
| AACAACTGCACTCTTGTCTTTG | -0.961 |

What follows are sequences tested against C2orf70 in the same assay as above. Conditions: shRNA.

| Sequence | sensor-assay potency score (higher = more potent) |
| --- | --- |
| TACTTGAGGGTGGTGGTGCCGT | -0.758 |
| TTGTCTTGATAGTACTTCCGAT | -0.575 |
| TGTCTTGATAGTACTTCCGATG | -1.09 |
| TAGTCTTAAAAGGTGCCACTTC | -0.307 |
| TTGGTGGAGAAGATGGTGGGGA | 0.218 |
| TTCGTAAGCTCTGTGGAGCGAT | -0.412 |
| TAGCAGTCTCTCTTTTTCCGCT | -0.538 |
| TAGGTCTTCAGGTTCTCGGGGG | 0.319 |
| TAAAAGGTGCCACTTCTTCTTT | -0.951 |
| TTGAACTCGGTCAGTAGGGTGC | -0.0549 |
| TAGAAATTCGTAAGCTCTGTGG | -0.326 |
| TTGATAGTACTTCCGATGCTGC | -0.858 |

What follows are sequences tested against C2orf76 in the same assay as above. Conditions: shRNA.

| Sequence | sensor-assay potency score (higher = more potent) |
| --- | --- |
| TCTTCTTTCAGCAGGAGTCTTT | -0.508 |
| TATCTTGCTTTAGAAATACGAT | -1.11 |
| TTTGTCTTTGATTTATGTGCTT | -0.117 |
| TTTCAGAGTGCTGTCTTCTTTC | 0.204 |
| TTCGTCATCTTCCAAACTCAAC | -1.74 |
| TGTAGTTCTTATAATCTTCTTC | 0.298 |
| TAAAGGGATATCTTGCTTTAGA | -0.915 |
| TATAATTTCTGAATGGTGGTGG | 1.01 |
| TTTGTAGTTCTTATAATCTTCT | -0.217 |
| TTTCACTGGCGATTCCAGCTGC | 0.205 |
| TTGTCTTTGATTTATGTGCTTG | -0.405 |

Each sequence was assayed against C2orf79 in the same assay as above. Conditions: shRNA.

| Sequence | sensor-assay potency score (higher = more potent) |
| --- | --- |
| TTTCGTAACACCAAGTATTGTA | 0.279 |
| TACAAGTGGCGATATTCTCTGG | -0.432 |
| TAGATCCTTTCGTAACACCAAG | -1.46 |
| TTCGTAACACCAAGTATTGTAC | -0.56 |
| TTGCTCAAGCCACAGCATGTGG | -1.1 |
| TTAGGGTGGTCTCATCTGGGGC | -1.64 |
| TTGTGATAGATCCTTTCGTAAC | -1.71 |
| TTTAGGGTGGTCTCATCTGGGG | -0.919 |
| TCTTCTGTTGCAGGGTCTCGGC | -1.21 |
| TAACACCAAGTATTGTACCAGG | -0.742 |
| TTCTGTTGCAGGGTCTCGGCCA | -0.447 |
| TATTGTACCAGGACCTGCGGCT | -0.203 |
